TGFb inhibitor: TGF-b pathway inhibition | AID 588855 | HepG2 CAGA-GFP TGF-b/SMAD3 reporter, GFP fluorescence, 18 h; TGF-beta stimulated, 500 pg/mL final | actives 1.2% (n = 410,000) | Potency, µM (titrated, usually from 46.1 µM), without a hit: at the top dose activity, negative = inhibition, most hits filed as inhibitors; also: potency is read from the fitted curve at half-maximal effect; % is scaled to controls: 0 for no effect and ±100 for the full control effect; nearly all actives have a fitted effect of over 65% in size
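Inhibition was scored as loss of TGF-beta-induced (500 pg/mL final, 18 hours, 37 degrees C) GFP in HEPG2 cells carrying a CAGA-GFP reporter, in DMEM with 1% FBS. Well GFP was summed per cell; Activity was normalised to unstimulated and stimulated DMSO wells, then concentration-response fitting.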
TDP1 inh: TDP1 (human) enzyme inhibition | Q9NUW8 | recombinant TDP1, AlphaScreen DNA substrate cleavage | Potency, µM (titrated, usually from 130 µM), without a hit: at the highest dose activity change, negative = inhibition, hits mostly inhibitors | actives 0.28% (n = 350,000) | AID 485290; also: potency is read from the fitted curve at half-maximal effect; % is scaled to controls: 0 for no effect and ±100 for the full control effect; nearly all actives have a fitted effect of over 40% in size
Target sequence (Q9NUW8 whole entry, looked up): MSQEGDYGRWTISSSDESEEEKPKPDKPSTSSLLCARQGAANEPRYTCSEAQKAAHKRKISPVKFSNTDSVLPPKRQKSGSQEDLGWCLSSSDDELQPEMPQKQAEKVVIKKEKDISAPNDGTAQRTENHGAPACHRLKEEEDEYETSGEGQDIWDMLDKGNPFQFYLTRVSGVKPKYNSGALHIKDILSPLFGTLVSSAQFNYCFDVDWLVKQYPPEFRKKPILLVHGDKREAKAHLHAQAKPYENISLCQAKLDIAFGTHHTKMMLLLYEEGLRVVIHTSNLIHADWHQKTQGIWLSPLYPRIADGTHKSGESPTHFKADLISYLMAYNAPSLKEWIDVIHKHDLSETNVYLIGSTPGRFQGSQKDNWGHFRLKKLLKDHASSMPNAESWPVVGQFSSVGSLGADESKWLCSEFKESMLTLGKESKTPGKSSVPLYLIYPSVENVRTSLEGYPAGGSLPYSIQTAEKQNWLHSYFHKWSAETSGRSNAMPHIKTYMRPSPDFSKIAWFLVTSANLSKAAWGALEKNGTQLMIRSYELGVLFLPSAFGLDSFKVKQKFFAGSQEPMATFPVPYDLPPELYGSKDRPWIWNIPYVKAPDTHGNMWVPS
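E. coli-derived human Tdp1, 1 nM final. Cpd preinc 15 min RT; substrate 15 nM final, 5 min RT; AS bead mix 10 ug/ml final, 10 min RT. Signal loss = tyrosine-FITC cleavage. No-enzyme wells = max signal.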
DT40 TDP1 CPT: DT40-hTDP1 cell growth loss with CPT | actives 12% (n = 420,000) | Potency, µM (top dose mostly 46.2 µM), inactives show at the top dose activity change, negative = growth inhibition, hits mostly inhibitors | chicken DT40 Tdp1-/-;hTDP1 cells + 20 nM CPT, ATP luminescence, 48 h | AID 686979; also: potency is read from the fitted curve at half-maximal effect; % is scaled to controls: 0 for no effect and ±100 for the full control effect; nearly all actives have a fitted effect of over 55% in size
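Chicken DT40 Tdp1-/- cells stably complemented with human TDP1 were seeded at 400 cells/well in medium containing 20 nM camptothecin, exposed to pin-transferred compounds, and grown at 37 °C for at least 48 hr. Viability was read as ATP luminescence.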
HepG2 viability: counter-screen for TGF-b inhibitors: cytotoxicity in HepG2 cells | HepG2 CAGA-GFP viability, ATP luminescence, 18 h | Potency, µM (doses to about 46.1 µM), for inactives: top-dose activity change, negative = cytotoxicity, most hits filed as cytotoxic | actives 0.76% (n = 410,000) | AID 588856; also: potency is read from the fitted curve at half-maximal effect
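CellTiter-Glo luminescence gave cytotoxicity after 18 hours at 37 degrees C. The cells were HepG2 CAGA-GFP in 1% FBS DMEM, stimulated with 500 pg/mL TGF-beta after compound addition. %Activity was normalised to no-cell wells (complete cell-killing) and DMSO (no toxicity), and curves were fitted and classified.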
DT40 TDP1 no CPT: qHTS for Inhibitors of human tyrosyl-DNA phosphodiesterase 1 (TDP1): qHTS in cells in absence of CPT; actives 15% (n = 420,000); Potency, µM (doses to about 46.2 µM), for the others: at the top dose activity change, negative = growth inhibition, hits mostly inhibitors; DT40 Tdp1-/- hTDP1 cells, no CPT, ATP luminescence, 48 h; also: potency is read from the fitted curve at half-maximal effect; % is scaled to controls: 0 for no effect and ±100 for the full control effect; nearly all actives have a fitted effect of over 55% in size
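No-CPT arm: Tdp1-/-;hTDP1 DT40 cells (400/well) plus compounds, incubated ≥48 hr at 37 °C. Readout CellTiter-Glo luminescence.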
IL-1B inflam inh: blocks inflammasome-driven IL-1 beta release | AID 743279 | activity change, % at 57.5 µM | actives 4.7% (n = 360,000) | THP-1 LPS/ATP IL-1B secretion, AlphaLISA, 16 h; active compounds read low; in the data active = activity change below about -50%; inconclusive = mostly about -30% to -49%; also: % is scaled to controls: 0 for no effect and ±100 for the full control effect
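Secreted IL-1B measured by AlphaLISA bead assay after 16 h compound exposure of THP-1 cells; compounds (final up to 57.5 uM) added 1 h before LPS (250 ng/mL) and ATP (1.25 mM) stimulation; lower signal means less secretion.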
Numbers without * were called inactive; i = inactive; ? = inconclusive; nt = no result shown; [ ] = remark or other dose. Shown are actives, neighbours in structure and some others; about 18% of the full set was active somewhere. Unless noted, calls follow the shape of the dose curve; as a rule, active = well fitted curve in the direction sought with a large enough effect; inconclusive = small, poorly fitted or top-dose-only effect, or another doubt; inactive = no such curve, though single readings can be large; an effect the other way counts as inactive or inconclusive.

SMILES	TGFb inhibitor	TDP1 inh	DT40 TDP1 CPT	HepG2 viability	DT40 TDP1 no CPT	IL-1B inflam inh
O=C(c1ccc2ccccc2c1)C1CCCN(C(=O)c2cccnc2)C1 (stereo unspecified)	-13%	4%	16µM*	18%	15µM*	i
COc1ccccc1NS(=O)(=O)c1ccc(C)c(C(=O)NC2CCN(Cc3ccccc3)CC2)c1	-15%	0%	21µM*	-19%	16µM*	-57*
COc1ccc(-c2nnc(-c3ccc(Br)o3)o2)cc1OC	20%	4%	-15%	-18%	-17%	?
Cc1cc(F)ccc1NCc1ccccc1-c1nnc(-c2ccccc2Cl)o1	?	0%[12.3 µM]	?	-8%	21µM*	nt
CCCCNC(=O)CCC(=O)Nc1ccc2nc(N3CCCCC3)cc(C)c2c1	-2%	3%	?	-29%	?	-29
CCOCCO	nt	14%	nt	nt	nt	nt
CCCc1nc2ccccc2c(=O)n1NC(=O)c1c(O)c2ccccc2n(C)c1=O	16%	-3%	?	5%	?	3
O=C(CSc1nnc(-c2ccccc2)c(-c2ccccc2)n1)Nc1ccccc1Cl	-12%	8%	?	-6%	?	nt
Cc1cc(C)cc(Cn2c3ccc(NC(=S)NC4CCCCC4)cc3c(=O)n2C)c1	-7%	nt	23µM*	-4%	?	-15
CN1CCC(=O)N(CCSc2ccc(Br)cc2)CC1	-1%	7%	-13%	-4%	?	-19
COc1ccc(-c2nnc(-c3ccc(C)cc3)o2)cc1	6%	nt	23%	-7%	-23%	?
CCOC(=O)CN1N=C(/C=C/c2ccc(C(C)C)cc2)CCC1=O	1%	-2%	?	-23%	?	-56*
COc1cc(OC)cc(C(=O)Nc2ccc(N3CCOCC3)cc2N2CCOCC2)c1	?	6%	-13%	-27%	?	-18
COc1ccc(C(NC(=O)C2CCN(CCCOc3ccccc3)CC2)c2cccs2)cc1 (stereo unspecified)	?	nt	?	-51%	?	-56*
Cc1ccc(C23CC4CC(CC(C(=O)N(C)C)(C4)C2)C3)cc1	17%	nt	?	-1%	21µM*	-19
O=[N+]([O-])c1ccc(N/N=C/c2ccc[nH]2)cc1	-25%	-8%	?	-24%	23µM*	-77*
CC(C)OC(=O)CCCCCN1C(=O)CSC1=S	10%	-5%	-4%	-18%	-9%	-56*
COc1cc2c(cc1OC)C1=NC(=O)CN1C(SCc1ccc(C)cc1)=N2	?	12%	6.5µM*	-5%	2.6µM*	10
C[C@H](NC(=O)c1ccco1)C(=O)Nc1nc(-c2ccccn2)cs1	0%	nt	?	-19%	13µM*	54
Cc1ccc(NC(=O)CN2C(=O)c3ccccc3C2=O)c(C)c1	6%	nt	12%	1%	6%	-8
CCN(CC)S(=O)(=O)c1ccc2c(c1)N(CC(=O)N1CCN(c3ccc(OC)cc3)CC1)C(=O)CO2	16%	2%	21µM*	0%	?	nt
O=S(=O)(c1ccc(Oc2ccc(Br)cc2)cc1)N1CCOCC1	-10%	2%	16µM*	-5%	23µM*	-14
Cc1ccc(S(=O)(=O)N2CCN(C(=O)CN3C(=O)CNC3=O)CC2)cc1	10%	3%	10%	3%	-8%	3
O=C(NC1CC2CCCC(C1)N2C(=O)Nc1ccccc1)C1CC1 (stereo unspecified)	0%	10%	-4%	-28%	-5%	-2
CCOc1cc(N2CCOCC2)c(OCC)cc1NC(=O)C(C)C	0%	6%	-22%	-9%	-15%	14
SMILES	TGFb inhibitor	TDP1 inh	DT40 TDP1 CPT	HepG2 viability	DT40 TDP1 no CPT	IL-1B inflam inh
COc1ccc(-c2cc(C(F)(F)F)n3nc(C(=O)NCCN4CCOCC4)cc3n2)cc1	-7%	0%	?	14%	?	-18
COc1ccc(N(CC(=O)Nc2ccc(C)c(F)c2)S(=O)(=O)c2c(C)noc2C)cc1	-1%	1%	?	-1%	-2%	22
Cc1sc2c(c1C)c(=O)n(Cc1ccccc1)c(=O)n2Cc1ccc(F)cc1	-5%	-3%	-3%	3%	-5%	nt
COc1ccc(C(=O)Nc2ccc(S(=O)(=O)N3CCc4ccccc43)cc2)cc1	?	nt	26µM*	-37%	23µM*	-23
O=c1cc(-c2ccccc2)nc2c(Cl)cc(Cl)cn12	-15%	nt	-6%	-50%	?	19
COc1cc(CNC2CCCCCC2)cc(OC)c1O	27%	-2%	1%	-6%	-8%	8
O=C(Nc1ccccc1)c1ccc(Br)c(S(=O)(=O)N2CCCCC2)c1	6.3µM*	5%	18µM*	-47%	21µM*	nt
CCSc1nnc(NC(=O)C2CC(=O)N(Cc3ccc(C)cc3)C2)s1 (stereo unspecified)	-15%	1%	-16%	-14%	-25%	34
CCOc1ccccc1N1Cc2ccccc2C1	2%	12%	?	-4%	-22%	15
CCOC(=O)[C@H]1[C@H]2COc3ccc(Br)cc3[C@@H]2N2C(=O)c3cc(Br)ccc3NC(=O)[C@@]12C	-12%	1%	?	-20%	18µM*	-14
NC(=O)COc1ccc(/C=N\NC(=O)CC(=O)NCCc2ccccc2)cc1	13%	nt	20%	-34%	-22%	18
